Among the data in PubChem BioAssay (NCATS) are Potency and activity change, negative = cytotoxic values, retold here.

Records with an inconclusive call do not appear. Where a call stands in place of a potency, no number is given. Unmarked numbers belong to inactive results. Active and inactive are the calls of the source. The call rests on the fitted dose curve; in most records, active means well fitted cell-killing curve with a large enough effect; inconclusive means small, poorly fitted or top-dose-only effect; inactive means flat fitted curve, though single readings scatter.

This assay is described as follows: qHTS of pediatric cancer cell lines to identify multiple opportunities for drug repurposing: Primary screen for Rh18 cells (AID 1347102). Further: nearly all actives have a fitted effect of over 65% in size. As to conditions: Rh18 rhabdomyosarcoma viability, CellTiter-Glo luminescence, 48 h; series mostly up to 46 µM. The source says: Drug repurposing or repositioning has been offered as a strategy for drug development in oncology programs. This approach has special potential for childhood cancers and other rare or orphan diseases, where the expected return on new drug development has been a disincentive to pharmaceuticals.
In this project we exploit the poly-pharmacology of drugs to discover new indications via phenotypic screening of a panel of 19 well-characterized cell lines derived from solid tumors seen in children and adolescents. The goal is to identify approved drugs with previously unrecognized anticancer properties that has the potential to reveal new mechanisms and biological processes involved in carcinogenesis or drug resistance. We employed a titration-based paradigm (quantitative high-throughput screening or qHTS), where all compounds were tested at multiple concentrations for their effect on cell viability. Concentration-response curves (CRCs) were derived directly from the primary screen, and both potency and efficacy values were used to identify compounds with robust bioactivity profiles. We screened the NIH Chemical Genomics Center (NCGC) Pharmaceutical Collection (NPC) and Mechanism Interrogation Plate (MIPE) small molecule collections of approved and investigational compounds against these cell lines; and measured metabolically active cells after 48 hours of compound treatment as a proxy for cell viability.
Assay Submitter: Nathalia J. Martinez, National Center for Advancing Translational Sciences, National Institutes of Health, Rockville, MD, USA; email: natalia.martinez@nih.gov
[1] Shen, M et al. Quantitative high-throughput phenotypic screening of pediatric cancer cell lines identifies multiple opportunities for drug repurposing. Oncotarget 2017 Dec 19;9(4):4758-4772. PMID 29435139.
The cells were obtained from University of North Carolina (UNC), Pediatric Preclinical Testing Program (PPT), and Coriell Institute (CI).
qHTS cell viability assay:
Cells were assayed in growth media at a density of 500-1,000 cells/well. Five microliters of cells were dispensed into 1,536-well, white, solid-bottom, TC-treated plates (Greiner Bio One) using a multidrop dispenser and incubated at 37 degrees C, 5% CO2, under a humidified atmosphere for 5 hours. Twenty-three nanoliters of compounds and controls (neutral control DMSO or positive control bortezomib at final concentration of 2.3 µM) were subsequently transferred by Kalypsys pintool. For primary screens, the MIPE collection was tested at 11-point dilutions (final concentrations range from 0.78 nM to 46 µM) and the NPC collection at 8-point dilutions (final concentrations range from 0.59 nM to 46 µM). Compounds tested in follow-up screens were assayed at 11-point dilutions. Cells were incubated for 48 hours, followed by addition of 3 µL of CellTiter-Glo (Promega). After a 15 min incubation at room temperature, samples were analyzed for luminescence intensity using a ViewLux High-throughput CCD imager equipped with clear filters.
With `CN1CCN(c2c(F)cc3c(=O)c(C(=O)O)cn4c3c2SCC4)CC1`, the Potency result is “inactive”. Still for that read-out and setting: under `CCN(CC)CCOc1ccccc1C(=O)CCc1ccccc1` stands “inactive”; under `CCCCCCCCCCCCCCCC(=O)O`, “inactive”; under `NC1CCN(c2nc3c(cc2F)c(=O)c(C(=O)O)cn3-c2ccc(F)cc2F)C1` (stereo not given), “inactive”.

In the case of `Oc1ccccc1C=NCc1ccccc1`, the Potency entry is “inactive”. Still for that read-out and setting: the value for `CCOC(=O)c1ccc(N)cc1` was “inactive”; that for `OC[C@H]1O[C@@H](Oc2ccc(O)cc2)[C@H](O)[C@@H](O)[C@@H]1O` was “inactive”. In the case of `O=C(O)C1(C(=O)O)CCC1.[NH2-].[NH2-].[Pt+2]`, the Potency result was “inactive”. The same measure, in the same setting: the value for `OC(C#CCN1CCCC1)(c1ccccc1)c1ccccc1` was “inactive”. Turning to `O=C(c1ccc(F)cc1)C1CCN(CCn2c(=S)[nH]c3ccccc3c2=O)CC1`, the Potency entry was “inactive”. On to `CCCc1ncc(C[n+]2ccccc2C)c(N)n1`, for which the Potency entry was “inactive”. For the molecule `CCOc1cc(OCC)c(C(=O)CCC(=O)O)cc1OCC`, the Potency result is “inactive”. On the same count and under the same terms, under `CCC1NC(=O)c2cc(S(N)(=O)=O)c(Cl)cc2N1` (stereo not given) stands “inactive”; under `C[N+]1(C)CCC(=C(c2ccccc2)c2ccccc2)CC1`, “inactive”; under `O=C1C(=O)c2ccccc2C(O)=C1C1CCC(c2ccc(Cl)cc2)CC1` (stereo not given), “inactive”. `CCOc1ccccc1C(N)=O`: the Potency result was “inactive”.

For `COc1ccc(S(=O)(=O)N2c3ccc(Cl)cc3[C@@](O)(c3ccccc3Cl)[C@H]2C(=O)N2CCC[C@@H]2C(N)=O)cc1OC`, the Potency result was “inactive”. `COc1cc(C(=S)N2CCOCC2)ccc1O`: the Potency entry was “inactive”. `COC(=O)C(c1ccccc1Cl)N1CCc2sccc2C1` (stereo not given): the Potency result was “inactive”. Consider `CC(=O)OCC(=O)[C@H]1CC[C@H]2[C@@H]3CCC4=CC(=O)CC[C@]4(C)[C@H]3CC[C@]12C`, for which the Potency result was “inactive”. Consider `CCCCNC(=O)NS(=O)(=O)c1ccc(N)cc1`, for which the Potency entry is “inactive”.

For the molecule `C[C@]12CCC(=O)C=C1C=C[C@@H]1[C@@H]2CC[C@@]2(C)[C@H]1CC[C@@]21CCC(=O)O1`, the Potency result is “inactive”.

As for `Nc1nc(Cl)nc2c1ncn2[C@@H]1O[C@H](CO)[C@@H](O)[C@@H]1F`, the Potency result is “inactive”. Regarding `CC[C@H](c1ccc(O)cc1)[C@@H](CC)c1ccc(O)cc1`, the Potency result is “inactive”.

Turning to `CCN[C@@H]1C[C@H](N)[C@@H](OC2OC(CN)=CCC2N)[C@H](O)[C@H]1O[C@H]1OC[C@](C)(O)[C@H](NC)[C@H]1O` (stereo not given in full), the activity change, negative = cytotoxic is 7.22% [at 0.597 µM]. Take `NC(=O)c1ccccc1O`: the Potency result is “inactive”. In the case of `Cc1ccc(-c2ncc(Cl)cc2-c2ccc(S(C)(=O)=O)cc2)cn1`, the Potency entry was “inactive”. `O=[N+]([O-])c1ccc(/C=N\O)o1`: the Potency result is “inactive”. On to `Nc1nc(N)c(-c2ccccc2)s1`, for which the Potency result was “inactive”. Consider `C#C[C@]1(OC(C)=O)CC[C@H]2[C@@H]3CCC4=C/C(=N/O)CC[C@@H]4[C@H]3CC[C@@]21CC`, for which the Potency entry is “inactive”. Still for that read-out and setting: under `CCN(CC)CCOC(=O)C1(c2ccccc2)CCCC1` stands “inactive”.

Take `CCN(CC)CCNC(=O)c1cc(Br)c(N)cc1OC`: the Potency entry is “inactive”.

Consider `CC(=O)Nc1ccc(OC(=O)c2ccccc2OC(C)=O)cc1`, for which the Potency entry was “inactive”. For the molecule `COc1ccc(CN(CCN(C)C)c2ncccn2)cc1`, the Potency result was “inactive”. With `CCCCN=C(N)N=C(N)N`, the Potency result was “inactive”. On to `CCO[C@@H]1O[C@H](C(COCc2ccccc2)OCc2ccccc2)[C@H](OCc2ccccc2)[C@H]1O` (stereo not given in full), for which the Potency entry is “inactive”. With `Cl/C(=C\n1cncn1)c1ccc(Cl)cc1Cl`, the Potency result is “inactive”. For `NS(=O)(=O)c1cc(C(=O)O)cc(N2CCCC2)c1Oc1ccccc1`, the Potency entry was “inactive”. As to `C=CCN1CCc2nc(N)sc2CC1`, the Potency result was “inactive”. `COP(=O)(OC)OC(c1ccc(Cl)cc1)P(=O)(OC)OC` (stereo not given): the Potency entry was “inactive”.
